Hits are enriched below; roughly 1.8% of the tested compounds scored in any of these assays.
EWS-Fli inh = EWS/Fli-driven NR0B1 reporter inhibitors, primary screen, A673 cells, NR0B1 luciferase, luminescence, MLPCN library; AID 651661, 2012; hit rate 0.67% among 350,000; inhibition, % at 12.6 µM; viability-normalised;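 active = mean inhibition of at least 50% after viability correction, with every replicate also passing that limit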;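 note: firefly luciferase signal divided by Alamar Blue viability fluorescence both relative to DMSO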
PAX8 inh HTS = inhibitors of PAX8-driven TPO luciferase reporter, primary screen, RMG-I cells, single concentration | SteadyGlo, 24 h | inhibition, % at 12.6 µM | hit rate 1.2% among 360,000 | AID 652154, 2013;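 active = mean replicate inhibition at least 60% with every replicate also reaching 60%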;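 note: luciferase light reporting Pax8 driven TPO promoter activity; plate controls were median of neutral control wells for no effect and mitoxantrone controls for full effect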
LGR2 antag = inhibitors of bursicon-induced LGR2 CRE-luciferase signal, primary screen, cell-based, HEK293, CRE-luciferase reporter, bursicon stimulation; bursicon-stimulated, 4 h; inhibition, % at 9.99 µM; hit rate 0.35% among 380,000; AID 720647, 2013;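 active = drop in luminescence signal, shown as inhibition above about 50% in the replicate tests, limit read from the data, passing the limit was not always enough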;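 note: agonist challenge used bursicon conditioned medium at about half maximal strength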
F508del corr = F508del CFTR correction, initial screen, CFBE line, single point; CFBE cells, YFP halide quenching; stimulated with forskolin plus potentiator P3; % fluorescence drop versus neutral controls; activity (quench increase), % at 7.58 µM; hit rate 0.36% among 350,000;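 active = mean added fluorescence quench of at least 8% versus neutral control, with both replicates also reaching 8%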;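 note: cells transiently co-express mutant CFTR-F508del with the halide-sensitive YFP; corrector assay measuring rescue of mutant channel to the surface after 24 h compound exposure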
* = called active by the depositor; ! = a repeat was not active.

For COc1ccc2noc3c2c1C(=O)c1ccccc1-3 the results were EWS-Fli inh -19, PAX8 inh HTS 25, LGR2 antag -16 and F508del corr 37*.
Cc1ccccc1C(=O)N1CCC(C(=O)NC2CCCCC2)CC1 was read as EWS-Fli inh 1, PAX8 inh HTS 10, LGR2 antag 13 and F508del corr -1.
`O=C(Nc1cccc(F)c1)N1CCCCN2[C@H](CO)[C@H](c3ccc(C#Cc4ccccc4)cc3)[C@H]2C1` gave EWS-Fli inh 73*, PAX8 inh HTS inconclusive, LGR2 antag 23 and F508del corr 7.
`CC[C@]1(c2ccccc2OC)ON(c2ccccc2C(F)(F)F)C1=O` gave EWS-Fli inh 23, PAX8 inh HTS 84*, LGR2 antag -4 and F508del corr -4.
Screening O=C(CSc1nnc(Cn2c(=O)sc3ccccc32)n1-c1ccccc1)NCc1ccco1 returned EWS-Fli inh -8, PAX8 inh HTS -6, LGR2 antag -7 and F508del corr 10*.
Cc1cccc(C2c3[nH]c4ccccc4c3CCN2Cc2cnn(-c3ccc(F)cc3)c2)n1 (configuration not stated) was read as PAX8 inh HTS 34 and LGR2 antag 6.
`Cc1cc(C2C(=O)CC(=O)CC2c2ccccc2)on1` (configuration not stated) gave LGR2 antag 9.
CSc1ccc(/C=C/C(=O)Nc2ccccc2)cc1 was read as EWS-Fli inh 5, PAX8 inh HTS -38, LGR2 antag 77* and F508del corr 3.
Screening CCCCCCN1CCN(C2CN(Cc3cn(Cc4ccc(Cl)cc4)nn3)S(=O)(=O)C2)CC1 (configuration not stated) returned EWS-Fli inh 9, PAX8 inh HTS 21, LGR2 antag 3 and F508del corr 1.
C=CCNC(=O)[C@H]1[C@@H]2C(=O)O[C@@H](c3ccccc3)[C@@H](c3ccccc3)N2[C@@H](c2ccccc2OCCO)[C@]12C(=O)N(C(=O)OCCOC)c1ccccc12 was read as EWS-Fli inh 8, PAX8 inh HTS 82* and F508del corr 7.
Clc1ccc(Nc2nnc(-c3ccc4c(c3)OCO4)o2)cc1 was read as EWS-Fli inh -95, PAX8 inh HTS -108, LGR2 antag -50 and F508del corr 3.
Screening COc1cc(-c2onc3ccc(Br)cc23)cc(OC)c1OC returned EWS-Fli inh 56*, PAX8 inh HTS 26, LGR2 antag 18 and F508del corr 6.
Screening CC(=O)c1ccc(-c2cnc3c(NC=O)cc(-c4ccc(N5CCN(C)CC5)cc4)cn23)cc1 returned EWS-Fli inh -49, PAX8 inh HTS -38, LGR2 antag -41 and F508del corr 0.
Screening O=C(NCc1ccccn1)c1n[nH]c(=O)c2ccccc12 returned EWS-Fli inh -3, PAX8 inh HTS -21, LGR2 antag -4 and F508del corr 8.6*.
Screening CNC(C)C#Cc1c(-c2cc(OC)c(OC)c(OC)c2)noc1C (configuration not stated) returned EWS-Fli inh 7, PAX8 inh HTS 0, LGR2 antag -6 and F508del corr 2.
For C[C@H]1CCCCO[C@H](CN(C)C(=O)Nc2ccc(F)cc2)[C@@H](C)CN([C@@H](C)CO)C(=O)c2cc(NC(=O)Nc3ccc(C(F)(F)F)cc3)ccc2O1 the results were EWS-Fli inh 4, PAX8 inh HTS 84*, LGR2 antag 16 and F508del corr 4.
Cc1ccccc1-c1ccc([C@H]2[C@H](CO)N3CCCCN(C(=O)Nc4cccc(F)c4)C[C@@H]23)cc1 was read as EWS-Fli inh 2, PAX8 inh HTS -2 and F508del corr 1.
For COc1ccc(NC(=O)Nc2ccc3c(c2)C(=O)N([C@H](C)CO)C[C@H](C)[C@@H](CN(C)Cc2ccc(Cl)c(Cl)c2)OCCCC[C@H](C)O3)cc1 the results were EWS-Fli inh 10, PAX8 inh HTS 21, LGR2 antag 30 and F508del corr 2.
`COc1ccc(/C=C2/SC(=S)N(CCCC(=O)N3CCN(C)CC3)C2=O)cc1` gave PAX8 inh HTS 12, LGR2 antag 16 and F508del corr 4.
Screening C[C@@H]1CCCCO[C@H](CN(C)C(=O)Nc2ccc(C(F)(F)F)cc2)[C@@H](C)CN([C@H](C)CO)C(=O)c2cc(NS(=O)(=O)c3ccc(F)cc3)ccc2O1 returned EWS-Fli inh -1, PAX8 inh HTS -4, LGR2 antag 10 and F508del corr 1.
For O=S(=O)(c1ccc2c(c1)C(=NO)c1cc(S(=O)(=O)N3CCCCC3)ccc1-2)N1CCCCC1 the results were PAX8 inh HTS 109*.
CCCc1ccc(-c2ccc(F)c(N)c2)nc1 was read as LGR2 antag 79*.
Screening O=C(O)CCCNC(=O)C(c1ccccc1)c1ccccc1 returned EWS-Fli inh 1, PAX8 inh HTS 164*!, LGR2 antag -9 and F508del corr -3.
CCOC(=O)c1c(NC(=O)C2c3ccccc3Oc3ccccc32)sc(C(C)=O)c1C was read as EWS-Fli inh 27, LGR2 antag -8 and F508del corr 11*.
`Cc1nn(C)c(C)c1/C=C/C(=O)O` gave EWS-Fli inh 5, PAX8 inh HTS -2, LGR2 antag 7 and F508del corr 13*.
C[C@@H]1CCCCO[C@H](CN(C)CC2CCCCC2)[C@H](C)CN([C@@H](C)CO)C(=O)c2cc(NS(=O)(=O)c3ccc(F)cc3)ccc2O1 was read as EWS-Fli inh 67*, PAX8 inh HTS 38, LGR2 antag 15 and F508del corr 0.
COc1ccc(C)cc1NC(=O)CNC(c1ccccc1)c1ccc(C)cc1 (configuration not stated) was read as EWS-Fli inh 55*, PAX8 inh HTS 8, LGR2 antag -8 and F508del corr 13*.
For Cc1ccc2[nH]c(C)c(/C=N/Nc3nc4ccccc4s3)c2c1 the results were PAX8 inh HTS -101.
Screening COc1ccc(Oc2ccc(C(F)(F)F)cc2NC(=O)CC(CC(=O)O)c2ccccc2)cc1 (configuration not stated) returned EWS-Fli inh -6, PAX8 inh HTS 13, LGR2 antag -16 and F508del corr 0.
O=C(c1ccncc1)N1CC(=O)N2[C@H](C1)[C@@H](c1ccc(-c3ccccc3)cc1)[C@@H]2CO was read as EWS-Fli inh 54*, PAX8 inh HTS -12, LGR2 antag -13 and F508del corr -1.
COC(CNC(=O)[C@H](Cc1ccccc1)N1Cc2ccccc2C1=O)OC was read as EWS-Fli inh 5, PAX8 inh HTS 9, LGR2 antag -1 and F508del corr 8.5*.

Bioassay records (PubChem)
